“And” between values parts separate entries of the source, which are not always exact repeats. Equal entries are not always repeated. For some of these results: Results with a measured potency or affinity are listed apart. Where a structure was tested more than once in an assay, its records may differ in their call. The source made the active and inactive calls.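 How the source made its calls, unless noted: active means thallium flux through the channel raised or lowered by more than 3 SD from vehicle-only wells, actives on both sides; inactive means the rest.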
What was measured:
[1] = liver-stage malaria parasite growth inhibition, primary screen, cell-based, HepG2, luciferase luminescence, HepG2 viability (AID 624349; in the data active means parasite load remaining mostly below about 12%, no sharp cut-off; inactive means mostly above about 10%;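 further: 100% = mean of DMSO negative control wells on the same plate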); conditions: P. berghei liver stage in HepG2, luciferase luminescence, concentration not given here; parasite load remaining: stronger effect = lower value; viability: measured here: HepG2 viability without parasites
[2] = Cy5 fluorescence interference with SSB-bound oligo, artefact control for HCV NS3 helicase inhibitor project, biochemical, NIH Clinical Collection, E. coli SSB (AID 743268; call rule not given here)
[3] = modulation of C. elegans fzo-1 (AID 1259413; call rule not given here;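 further: fzo-1 mutant C. elegans worms in liquid wells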); conditions: C. elegans fzo-1 modulator screen, mean read-out; stronger effect = higher value
[4] = viability rescue of complex I mutant cybrids, primary screen, cell-based, galactose medium, ATP luminescence (AID 1645843;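 active means z-score of at least 1.8 in each of two replicates, scored against plate mean and spread of sample wells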;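 further: positive z means more ATP and so rescue of galactose-driven cybrid death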); conditions: complex I mutant cybrid cells, 72 h, stronger effect = higher value
F380Y/beta1 = assay: modulators of BK channel variants, profiling panel, selectivity assay, cell-based, U2OS BacMam, thallium flux, beta subunits (AID 1259406); conditions: at 30 µM;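 further: initial slope of Thallos dye fluorescence rise after thallium is added; log ratio against the mean of 0.3% DMSO vehicle wells on the same plate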
F380Y/beta4 = assay: as above; conditions: at 30 µM
R275C = assay: as above; conditions: at 30 µM
R275C/beta1 = assay: as above; conditions: at 30 µM
R275C/beta2Delta = assay: as above; conditions: at 30 µM
R275C/beta4 = assay: as above; conditions: at 30 µM
R275C/Slo1WT/beta2 = assay: as above; conditions: at 30 µM
[5] = polyglutamine-triggered caspase-3 activation inhibitors, cell-based (AID 1583); conditions: polyglutamine-induced caspase-3 activation, cell assay; stronger effect = higher value;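 tested at 10 µM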
[6] = suppressors of polyQ aggregation in yeast, 75Q-TubU reporter (AID 1593); conditions: Yeast 75Q polyglutamine aggregation reporter
[7] = rescue of polyQ-huntingtin neuronal dysfunction in worms, whole organism, C. elegans mechanosensory neurons, N-terminal huntingtin (AID 1599); conditions: touch response, stronger effect = higher value
[8] = inhibitors of mitochondrial cytochrome c release, biochemical, purified mitochondria (AID 1603); conditions: stronger effect = lower value;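 further: mouse liver mitochondria challenged with calcium chloride; signal normalized to the plate average as 100%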
[9] = inhibitors of polyQ protein aggregation (AID 1604); conditions: polyglutamine-induced protein aggregation inhibition assay; stronger effect = higher value; tested at 2.5 µM
[10] = enhancers of glutamate uptake in motor neurons, MN-1 cell line (AID 1612); conditions: MN-1 motor neuron cells, stronger effect = higher value;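 further: tested at 1 µM final; 0% = mean of DMSO vehicle wells on each plate; positive means more glutamate uptake than control and negative means less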
[11] = suppressors of polyglutamine aggregation in yeast, 75Q-TubH (AID 1616); conditions: S. cerevisiae 75Q-TubH polyglutamine aggregation suppression; stronger effect = higher value
[12] = hESC survival regulators, cell-based (AID 493140; call rule not given here;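 further: cells exposed to compounds for four days before counting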); conditions: human embryonic stem cell survival screen; stronger effect = higher value
[13] = test system: Hepatitis C virus NS3 helicase; assay: HCV NS3 helicase inhibitors, primary screen, biochemical, fluorescence polarization, LOPAC1280 library (AID 687035; in the data active means inhibition above about 37%); conditions: Purified HCV NS3 helicase, Cy5-dT15 ssDNA binding fluorescence polarization; stronger effect = higher value; concentration not given here

CCCCCCCCCCC[C@@H](C[C@@H]1OC(=O)[C@H]1CCCCCC)OC(=O)[C@H](CC(C)C)NC=O
74.1%: viability [1]
inactive: parasite load remaining [1] 74.9% | fluorescence ratio [2] 1.04 | mean signal [3] 258 | z-score [4] 0.54 | log fold change Tl+ flux (F380Y/beta1) 0.0468 | log fold change Tl+ flux (F380Y/beta4) 0.0138 | log fold change Tl+ flux (R275C) -0.0306 | log fold change Tl+ flux (R275C/beta1) -0.0228 | log fold change Tl+ flux (R275C/beta2Delta) -0.0121 | log fold change Tl+ flux (R275C/beta4) -0.0426 | log fold change Tl+ flux (R275C/Slo1WT/beta2) -0.00736

c1ccc2c(CC3=NCCN3)cccc2c1
16.4%: inhibition [5]
1.14: cytochrome c release ratio [8]
-1.7: rescue above control [7]
79.6%: inhibition of aggregation [9]
inactive: survival [12] 12.7 | fluorescence ratio [2] 1.03 | mean signal [3] 245 | z-score [4] 0.47 and 0.505 | log fold change Tl+ flux (F380Y/beta1) 0.0282 | log fold change Tl+ flux (F380Y/beta4) 0.0394 | log fold change Tl+ flux (R275C) -0.0401 | log fold change Tl+ flux (R275C/beta1) -0.0378 | log fold change Tl+ flux (R275C/beta2Delta) 0.00508 | log fold change Tl+ flux (R275C/beta4) -0.0196 | log fold change Tl+ flux (R275C/Slo1WT/beta2) -0.0172
-6.49%: glutamate uptake change [10]
1.49: aggregation suppression score [11]
1.41: score [6]

CCOc1ccc2ccccc2c1C(=O)N[C@@H]1C(=O)N2[C@@H]1SC(C)(C)[C@@H]2C(=O)O
inactive: survival [12] 3.33 | parasite load remaining [1] 85.4% and 87.9% | fluorescence ratio [2] 1.06 | mean signal [3] 253 | z-score [4] 0.835 | log fold change Tl+ flux (F380Y/beta1) -0.0293 | log fold change Tl+ flux (F380Y/beta4) -0.0322 | log fold change Tl+ flux (R275C) -0.00323 | log fold change Tl+ flux (R275C/beta1) 0.00845 | log fold change Tl+ flux (R275C/beta2Delta) 0.0249 | log fold change Tl+ flux (R275C/beta4) -0.041 | log fold change Tl+ flux (R275C/Slo1WT/beta2) 0.0157
103% and 91.5%: viability [1]

CCS(=O)(=O)CCn1c([N+](=O)[O-])cnc1C
inactive: survival [12] 3.33 | fluorescence ratio [2] 0.97 | mean signal [3] 232 | z-score [4] 0.655 and 0.575 | log fold change Tl+ flux (F380Y/beta1) 0.0365 | log fold change Tl+ flux (F380Y/beta4) -0.041 | log fold change Tl+ flux (R275C) 0.0103 | log fold change Tl+ flux (R275C/beta1) -0.0101 | log fold change Tl+ flux (R275C/beta2Delta) -0.0183 | log fold change Tl+ flux (R275C/beta4) -0.0453 | log fold change Tl+ flux (R275C/Slo1WT/beta2) -0.0158

CN[C@@H]1[C@H](O)[C@H](NC)[C@H]2O[C@@]3(O)C(=O)C[C@@H](C)O[C@H]3O[C@@H]2[C@H]1O
-0.34%: glutamate uptake change [10]
0.85: cytochrome c release ratio [8]
1.46: aggregation suppression score [11]
inactive: survival [12] 3.25 | fluorescence ratio [2] 1.06 | z-score [4] 0.84 and 1 | log fold change Tl+ flux (F380Y/beta1) 0.00447 | log fold change Tl+ flux (F380Y/beta4) 0.0229 | log fold change Tl+ flux (R275C/beta1) 0.0857 | log fold change Tl+ flux (R275C/beta2Delta) -0.00159 | log fold change Tl+ flux (R275C/beta4) 0.0437 | log fold change Tl+ flux (R275C/Slo1WT/beta2) -0.0137
0.75: rescue above control [7]
1.49: score [6]
active: log fold change Tl+ flux (R275C) 0.108
16.9%: inhibition [5]
14.3%: inhibition of aggregation [9]

Nc1nc2ncc(CNc3ccc(C(=O)N[C@@H](CCC(=O)O)C(=O)O)cc3)nc2c(=O)[nH]1
1.02: score [6]
15.9%: inhibition [5]
77.8%: inhibition of aggregation [9]
inactive: fluorescence ratio [2] 0.95 | mean signal [3] 246 | z-score [4] -0.64 | log fold change Tl+ flux (F380Y/beta1) -0.0026 | log fold change Tl+ flux (F380Y/beta4) 0.025 | log fold change Tl+ flux (R275C) -0.0335 | log fold change Tl+ flux (R275C/beta1) 0.00862 | log fold change Tl+ flux (R275C/beta2Delta) 0.0304 | log fold change Tl+ flux (R275C/beta4) -0.0613 | log fold change Tl+ flux (R275C/Slo1WT/beta2) -0.0318
1.14: aggregation suppression score [11]
0.74%: glutamate uptake change [10]
-0.86: rescue above control [7]
1.08: cytochrome c release ratio [8]

C[C@H]1C[C@@H]2[C@H]([C@@H](O)C[C@@]3(C)[C@H]2CC[C@]3(O)C(=O)CO)[C@@]2(C)C=CC(=O)C=C12
inactive: survival [12] 11.9 | fluorescence ratio [2] 1.07 | mean signal [3] 290 | z-score [4] -0.075 and 0.335 | log fold change Tl+ flux (F380Y/beta1) 0.0255 | log fold change Tl+ flux (F380Y/beta4) -0.0167 | log fold change Tl+ flux (R275C) -0.0399 | log fold change Tl+ flux (R275C/beta1) -0.0807 | log fold change Tl+ flux (R275C/beta2Delta) 0.0437 | log fold change Tl+ flux (R275C/beta4) -0.00754 | log fold change Tl+ flux (R275C/Slo1WT/beta2) 0.0152

CN(C)c1ccc(O)c2c1C[C@H]1C[C@H]3[C@H](N(C)C)C(=O)C(C(N)=O)=C(O)[C@@]3(O)C(=O)C1=C2O
0.425: aggregation suppression score [11]
0.98: score [6]
inactive: survival [12] 9.58 | fluorescence ratio [2] 0.97 | log fold change Tl+ flux (F380Y/beta1) 0.00506 | log fold change Tl+ flux (F380Y/beta4) 0.0112 | log fold change Tl+ flux (R275C) -0.0348 | log fold change Tl+ flux (R275C/beta1) -0.00562 | log fold change Tl+ flux (R275C/beta2Delta) -0.0532 | log fold change Tl+ flux (R275C/beta4) -0.0291 | log fold change Tl+ flux (R275C/Slo1WT/beta2) -0.0415
88.9%: inhibition of aggregation [9]
-8.86%: inhibition [5]
0: rescue above control [7]
0.25: cytochrome c release ratio [8]
5.89%: glutamate uptake change [10]
-1.26 (inactive) and 2.96 (active): z-score [4]

COc1cc([C@@H]2c3cc4c(cc3[C@H](O)[C@H]3COC(=O)[C@H]23)OCO4)cc(OC)c1OC
107% and 103% and 113%: viability [1]
inactive: survival [12] 0.917 | parasite load remaining [1] 94.8% and 112% and 73% | fluorescence ratio [2] 1.01 | mean signal [3] 221 | z-score [4] 0.5 | log fold change Tl+ flux (F380Y/beta1) 0.00363 | log fold change Tl+ flux (F380Y/beta4) 0.0253 | log fold change Tl+ flux (R275C) -0.0185 | log fold change Tl+ flux (R275C/beta1) 0.0124 | log fold change Tl+ flux (R275C/beta2Delta) 0.0291 | log fold change Tl+ flux (R275C/beta4) 0.0119 | log fold change Tl+ flux (R275C/Slo1WT/beta2) 0.00946

Fc1ccc([C@@H]2CCNC[C@H]2COc2ccc3c(c2)OCO3)cc1
inactive: inhibition [13] -1% | fluorescence ratio [2] 1 | mean signal [3] 159 | z-score [4] -1.38 and -0.63 and -1.71

— PubChem BioAssay
